The OligoGym collection

molecular target: FNBP1L; experiment: pooled miR-30 sensor sort-seq; sequence = guide strand; conditions: shRNA
Also: reference of the scale not given here.

Sequence | sensor-assay potency score (higher = more potent)
TAAGCTGTCGAACTGATCCCAC | 0.0926
TAACTTTGCGTTCTGAGTCAGC | -0.716
TAATTCACCATACACTCTGTGC | -0.622
TATGATTCAAATAACACTGGGA | 0.483
TTGTAGTTGCTTGTAAATCTGA | -0.235
TTGTCTAAGCTGTCGAACTGAT | -0.84
TAATGTAGAGAACTTCACCTTC | -0.0833
TTTCTCTAGAGTTACATCTATG | -0.933
TGACTTTTGACAATAGTCCTTT | -0.217
TTCATCATCAAACTCATTGTGG | 0.113

molecular target: FNBP1; experiment: as above; conditions: shRNA

Sequence | sensor-assay potency score (higher = more potent)
TATACTTGTATTCTTCTTCCTC | 0.713
TTTACTAGATTCAAGCTGCTTC | 0.524
ATCTCTTTGATCCATCTCCTTC | -0.792
TTTGGTGACGTATTTGAGCTTG | 0.00299
TAAGCTTCTATTACCAGCTGTG | 0.175
TTTATAAGCTTCTATTACCAGC | -0.679
TAGAATTAGTGCAACACACATA | -0.218
TTTCTGGGTCTCTACTCGCAGT | -1.12
TAACTCATCGACTTTCTGCTGC | 0.71
TTTATTTAACTCATCGACTTTC | -0.243

molecular target: FNDC5; experiment: as above; conditions: shRNA

Sequence | sensor-assay potency score (higher = more potent)
TTATTGGGTTCATTGTCCTTGA | -0.801
TTTTTCCTTGTTGTTATTGGGT | -0.666
TACCTCATCTTTGTTCTTGGAG | 0.567
TTGTAGTGCAGCCTCCTTCATC | -0.884
TTTTCCTTGTTGTTATTGGGTT | -0.634
TTGATGATGTCATACTGGCGGC | -0.843
TTGAGAGCTCTTGTAGACCGGA | 0.301
TTCCTAAATAAATTGGACCAGT | -0.788
TTGGTCTGAAAGACACAGCTTG | -0.175
TTGTCCAAGCTAGCATTTCTGA | -1.26
TAGCCAGAGCTGCTCTTCCTGT | -1.11
TTGAAGAGCACAGGCTCGCTGG | -0.67

molecular target: FNTB; experiment: as above; conditions: shRNA

Sequence | sensor-assay potency score (higher = more potent)
TTGACTGCTGCATATGTGGGTG | -0.313
TATTGAAACGTATAAACCTTGT | -0.892
TAAACCTTGTCTGACTGGGGAG | -0.535
AAGGTGTGGATACTGACCGGGT | -0.0926
TTGAACTTGTAAGAACTGAAGA | -0.977
TCCACCAGCTTGTTGCAGCGGC | -1.13
TTTTCTTCTACTTTTGCCTGTT | 0.0828
TCTGTAGCCACTATCTGGGGGA | 0.162
